As usually defined, the viability is a read-out of living cells in per cent, often relative to untreated cells.

Values without a mark were called inactive. Active and inactive are the calls of the source.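 The calls were made as follows, unless noted: active = normalized viability below 100% at a tested concentration; inactive = the rest.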

In PubChem BioAssay one finds viability, luciferase signal and remaining NAD data, which are given here for 7 molecules.

A short description of assay [1]: drug combination growth inhibition, ovarian cancer – cell-based, oncology-focused library, rucaparib conditional, profiling panel (AID 1508598). The following applies: patient-derived ovarian cancer cells, CellTiter-Glo viability, 144 h, hits give low values. (Cellular ATP, detected with luciferase, serves as a proxy for viable cell number.)
In assay [2] the target is Mitogen-activated protein kinase 7 (Homo sapiens) (UniProt Q13164). In words: Gal4-ERK5 driven luciferase induction – cell-based, HTS, primary screen (AID 1508626;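 active = luciferase signal above three times the same-plate solvent-only control wells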;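 also: luciferase driven by Gal4-ERK5 fusion binding five Gal4 sites before minimal TATA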). The following applies: HeLa Gal4-ERK5 transactivation, 18 h, at 5 µM, hits give high values.
Mitogen-activated protein kinase 7 (Homo sapiens), sequence (Q13164 whole entry, looked up, the tested form may be a part): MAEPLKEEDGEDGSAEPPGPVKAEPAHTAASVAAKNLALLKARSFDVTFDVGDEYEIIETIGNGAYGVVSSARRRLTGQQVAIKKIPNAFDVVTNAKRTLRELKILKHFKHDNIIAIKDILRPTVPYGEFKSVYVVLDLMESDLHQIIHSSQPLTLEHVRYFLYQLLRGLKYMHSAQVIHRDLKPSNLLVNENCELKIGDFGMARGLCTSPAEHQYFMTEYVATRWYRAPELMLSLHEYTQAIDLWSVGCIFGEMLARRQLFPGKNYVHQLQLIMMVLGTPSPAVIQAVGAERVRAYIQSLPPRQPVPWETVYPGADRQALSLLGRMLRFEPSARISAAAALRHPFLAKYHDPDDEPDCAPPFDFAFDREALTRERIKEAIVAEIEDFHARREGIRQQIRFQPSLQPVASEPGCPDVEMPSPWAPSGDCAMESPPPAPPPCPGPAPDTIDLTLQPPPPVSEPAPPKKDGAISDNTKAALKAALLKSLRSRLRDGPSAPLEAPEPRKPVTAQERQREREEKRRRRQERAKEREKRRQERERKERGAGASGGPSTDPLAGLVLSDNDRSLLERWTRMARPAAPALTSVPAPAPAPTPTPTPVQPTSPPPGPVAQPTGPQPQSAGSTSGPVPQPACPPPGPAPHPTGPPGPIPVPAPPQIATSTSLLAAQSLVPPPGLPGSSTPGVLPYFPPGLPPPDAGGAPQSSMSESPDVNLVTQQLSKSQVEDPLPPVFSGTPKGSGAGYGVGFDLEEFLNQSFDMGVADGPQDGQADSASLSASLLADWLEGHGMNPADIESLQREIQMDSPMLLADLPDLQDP
In assay [3] the target is NAD(+) hydrolase SARM1 (Homo sapiens) (UniProt Q6SZW1). Briefly: blocking NAD cleavage by SARM1 SAM-TIR – cell lysate, NAD-Glo luminescence (AID 1508614;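 active = compound whose remaining NAD level is above about 45 nM, limit read from the data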;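 also: higher remaining NAD means stronger inhibition of SARM1 NADase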). The following applies: SAM-TIR HEK293T lysate NADase, at 1 µM, hits give high values.
NAD(+) hydrolase SARM1 (Homo sapiens), sequence (Q6SZW1 whole entry, looked up): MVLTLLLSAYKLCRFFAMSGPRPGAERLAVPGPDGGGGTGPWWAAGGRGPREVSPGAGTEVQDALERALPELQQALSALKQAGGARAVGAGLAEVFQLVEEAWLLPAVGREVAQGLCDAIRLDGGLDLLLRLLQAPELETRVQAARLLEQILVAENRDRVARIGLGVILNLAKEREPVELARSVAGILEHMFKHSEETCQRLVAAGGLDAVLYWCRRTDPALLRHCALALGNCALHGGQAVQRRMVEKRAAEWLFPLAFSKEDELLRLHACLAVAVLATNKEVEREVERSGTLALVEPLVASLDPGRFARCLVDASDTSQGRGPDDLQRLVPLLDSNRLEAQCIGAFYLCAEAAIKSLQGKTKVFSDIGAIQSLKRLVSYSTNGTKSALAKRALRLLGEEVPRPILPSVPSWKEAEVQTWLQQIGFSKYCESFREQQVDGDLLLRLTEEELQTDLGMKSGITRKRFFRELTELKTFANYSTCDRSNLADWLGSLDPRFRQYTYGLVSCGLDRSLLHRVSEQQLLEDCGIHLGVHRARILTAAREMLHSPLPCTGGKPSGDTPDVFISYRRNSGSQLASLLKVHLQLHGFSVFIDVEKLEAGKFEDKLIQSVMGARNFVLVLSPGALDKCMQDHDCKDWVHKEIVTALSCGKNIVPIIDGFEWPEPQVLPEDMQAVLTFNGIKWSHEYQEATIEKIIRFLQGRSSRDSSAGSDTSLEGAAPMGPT

With `COc1cc([C@H]2c3cc4c(cc3[C@@H](O[C@@H]3O[C@@H]5CO[C@@H](c6cccs6)O[C@H]5[C@H](O)[C@H]3O)[C@H]3COC(=O)[C@H]23)OCO4)cc(OC)c1O`, the viability in assay [1] (at 0.000305 µM, OCI-C5x cells, with rucaparib 10 µM, 100% = cells with rucaparib alone) is 104%; in assay [1] (at 0.000305 µM, OCI-C5x cells, without rucaparib) it was 117%; in assay [1] (at 0.000305 µM, OCI-P5x cells, with rucaparib 20 µM, 100% = cells with rucaparib alone), 100%; in assay [1] (at 0.000305 µM, OCI-P5x cells, without rucaparib) it was 116%; in assay [1] (at 0.00122 µM, OCI-C5x cells, with rucaparib 10 µM, 100% = cells with rucaparib alone), 115%; in assay [1] (at 0.00122 µM, OCI-C5x cells, without rucaparib), 111%. For the same molecule, the viability was 102% in assay [1] (at 0.00122 µM, OCI-P5x cells, with rucaparib 20 µM, 100% = cells with rucaparib alone); 109% in assay [1] (at 0.00122 µM, OCI-P5x cells, without rucaparib); 97.4% (active) in assay [1] (at 0.00488 µM, OCI-C5x cells, with rucaparib 10 µM, 100% = cells with rucaparib alone); 104% in assay [1] (at 0.00488 µM, OCI-C5x cells, without rucaparib); 100% in assay [1] (at 0.00488 µM, OCI-P5x cells, with rucaparib 20 µM, 100% = cells with rucaparib alone); 109% in assay [1] (at 0.00488 µM, OCI-P5x cells, without rucaparib). Also, the viability in assay [1] (at 0.0195 µM, OCI-C5x cells, with rucaparib 10 µM, 100% = cells with rucaparib alone) is 73.9% (active); in assay [1] (at 0.0195 µM, OCI-C5x cells, without rucaparib), 81.6% (active); in assay [1] (at 0.0195 µM, OCI-P5x cells, with rucaparib 20 µM, 100% = cells with rucaparib alone) it was 102%; in assay [1] (at 0.0195 µM, OCI-P5x cells, without rucaparib), 102%; in assay [1] (at 0.0781 µM, OCI-C5x cells, with rucaparib 10 µM, 100% = cells with rucaparib alone), 63.2% (active); in assay [1] (at 0.0781 µM, OCI-C5x cells, without rucaparib), 73.7% (active). For the same molecule, the viability in assay [1] (at 0.0781 µM, OCI-P5x cells, with rucaparib 20 µM, 100% = cells with rucaparib alone) was 87.9% (active); in assay [1] (at 0.0781 µM, OCI-P5x cells, without rucaparib), 60.7% (active); in assay [1] (at 0.313 µM, OCI-C5x cells, with rucaparib 10 µM, 100% = cells with rucaparib alone), 78.4% (active); in assay [1] (at 0.313 µM, OCI-C5x cells, without rucaparib), 56.8% (active); in assay [1] (at 0.313 µM, OCI-P5x cells, with rucaparib 20 µM, 100% = cells with rucaparib alone), 71% (active); in assay [1] (at 0.313 µM, OCI-P5x cells, without rucaparib) it was 35.6% (active). In addition, the viability in assay [1] (at 1.25 µM, OCI-C5x cells, with rucaparib 10 µM, 100% = cells with rucaparib alone) was 33.4% (active); in assay [1] (at 1.25 µM, OCI-C5x cells, without rucaparib), 21.2% (active); in assay [1] (at 1.25 µM, OCI-P5x cells, with rucaparib 20 µM, 100% = cells with rucaparib alone), 54.6% (active); in assay [1] (at 1.25 µM, OCI-P5x cells, without rucaparib), 23.6% (active); in assay [1] (at 5 µM, OCI-C5x cells, with rucaparib 10 µM, 100% = cells with rucaparib alone) it was 8.34% (active); in assay [1] (at 5 µM, OCI-C5x cells, without rucaparib), 7.07% (active). Moreover, the viability in assay [1] (at 5 µM, OCI-P5x cells, with rucaparib 20 µM, 100% = cells with rucaparib alone) was 12.4% (active); in assay [1] (at 5 µM, OCI-P5x cells, without rucaparib), 7.92% (active).
`CC1(C)S[C@@H]2[C@H](N3C(=O)[C@@H](c4ccccc4)NC3(C)C)C(=O)N2[C@H]1C(=O)O`: the luciferase signal in assay [2] was 40 AU.
Consider `C[C@@H]1O[C@@H]1P(=O)(O)O`, for which the luciferase signal in assay [2] is 76 AU.
As for `CCCCC/C=C/CCC(=O)N[C@H]1[C@H](Oc2c3cc4cc2Oc2ccc(cc2Cl)[C@@H](O[C@@H]2O[C@H](CO)[C@@H](O)[C@H](O)[C@H]2NC(C)=O)[C@@H]2NC(=O)[C@H](NC(=O)[C@@H]4NC(=O)[C@H]4NC(=O)C(Cc5ccc(c(Cl)c5)O3)NC(=O)[C@@H](N)c3ccc(O)c(c3)Oc3cc(O)cc4c3)c3ccc(O)c(c3)-c3c(OC4O[C@H](CO)[C@@H](O)[C@H](O)[C@@H]4O)cc(O)cc3[C@@H](C(=O)O)NC2=O)O[C@H](CO)[C@@H](O)[C@@H]1O` (some centres undefined), in assay [2], the luciferase signal was 52 AU.
Regarding `COC(=O)C[C@H]1C(C)(C)C(=O)[C@@H]2CC3C4=CC(=O)O[C@@H](c5ccoc5)[C@]4(C)CCC3[C@@]1(C)C2=O` (some centres undefined), in assay [2], the luciferase signal is 24 AU.
On to `C[C@H]1C[C@@H]2[C@H]([C@@H](O)C[C@@]3(C)[C@H]2CC[C@]3(O)C(=O)COC(=O)CCC(=O)O)[C@@]2(C)C=CC(=O)C=C12`, for which the remaining NAD in assay [3] was 10 nM. For the same molecule, in assay [2], the luciferase signal is 72 AU.
Consider `O=c1cc(-c2cccc(O)c2)oc2ccc(O)cc12`, for which, in assay [2], the luciferase signal was 124 AU.
